Assay outcomes: PubChem, National Center for Advancing Translational Sciences (NCATS)
An excerpt weighted towards active compounds, which were near 17% of everything screened.
ATXN2 expr inh: Primary qHTS for Inhibitors of ATXN expression. HEK-293 ATXN2-luciferase reporter, luminescence, 24 h. Potency, µM (highest dose often 57 µM), without a hit: top-dose activity change, negative = inhibition, usual class: inhibitors. 360,000 compounds, 0.72% hits. AID 1745845, 2022; also: % is scaled to controls: 0 for no effect and ±100 for the full control effect; nearly all actives have a fitted effect of over 55% in size
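qHTS (up to 57 uM final) was run with 24 h compound exposure of reporter cells at 37 °C. Each well was multiplexed: SteadyGlo luminescence measured ATXN2-luciferase expression after a fluorogenic Gly-Phe-AFC viability readout (25 uM final).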
ATXN viability: Viability Counterscreen for Primary qHTS for Inhibitors of ATXN expression. Potency, µM (doses to about 56.7 µM), usual class: cytotoxic. S2 cells (HEK-293 line with an ATXN2-luciferase reporter) viability, CellTiter-Fluor protease fluorescence, 24 h. 400,000 compounds, 0.49% hits; also: nearly all actives have a fitted effect of over 40% in size
TGFb inhibitor: qHTS for Inhibitors of TGF-b; HepG2 CAGA-GFP TGF-b/SMAD3 reporter, GFP fluorescence, 18 h; TGF-beta stimulated, 500 pg/mL final; Potency, µM (highest dose often 46.1 µM), inactives show top-dose activity, negative = inhibition, usual class: inhibitors; 410,000 compounds, 1.2% hits; AID 588855, 2011; also: % is scaled to controls: 0 for no effect and ±100 for the full control effect; nearly all actives have a fitted effect of over 65% in size
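Per well, imaged GFP fluorescence of HEPG2 CAGA-GFP cells gives the signal; cells get compound, then TGF-beta (500 pg/mL final), 18 h at 37 degrees C; %Activity versus -TGF-beta and +DMSO controls.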
DT40 TDP1 no CPT: qHTS for Inhibitors of human tyrosyl-DNA phosphodiesterase 1 (TDP1): qHTS in cells in absence of CPT; AID 686978, 2013; DT40 Tdp1-/- hTDP1 cells, no CPT, ATP luminescence, 48 h; Potency, µM (titrated, usually from 46.2 µM), for the others: top-dose activity change, negative = growth inhibition, actives largely listed as inhibitors; 420,000 compounds, 15% hits; also: % is scaled to controls: 0 for no effect and ±100 for the full control effect; nearly all actives have a fitted effect of over 55% in size
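Luminescent ATP content (CellTiter-Glo) served as the growth readout. Knockout chicken DT40 cells expressing human TDP1 were exposed to compounds without camptothecin for a minimum 48 hr at 37 °C.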
DT40 TDP1 CPT: qHTS for Inhibitors of human tyrosyl-DNA phosphodiesterase 1 (TDP1): qHTS in cells in presence of CPT; chicken DT40 Tdp1-/-;hTDP1 cells + 20 nM CPT, ATP luminescence, 48 h; Potency, µM (doses to about 46.2 µM), inactives show at the highest dose activity change, negative = growth inhibition, most hits filed as inhibitors; 420,000 compounds, 12% hits; also: % is scaled to controls: 0 for no effect and ±100 for the full control effect; nearly all actives have a fitted effect of over 55% in size
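Cell growth measured by CellTiter-Glo luminescence after a minimum 48 h, 37 C compound exposure with 20 nM CPT in Tdp1-knockout DT40 cells stably expressing hTDP1, seeded 400/well; qHTS titration format.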
HepG2 viability: qHTS for Inhibitors of TGF-b: Cytotox Counterscreen. HepG2 CAGA-GFP viability, ATP luminescence, 18 h. Potency, µM (highest dose often 46.1 µM), for inactives: at the highest dose activity change, negative = cytotoxicity, hits mostly cytotoxic. 410,000 compounds, 0.76% hits. AID 588856, 2011
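HepG2 CAGA-GFP cells (1000/well, DMEM with 1% FBS) received compound, then TGF-beta at 500 pg/mL final, and were incubated 18 hours at 37 degrees C. Viability was read by CellTiter-Glo luminescence. Media-only wells were set as complete cell-killing and DMSO as no toxicity.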
* marks the source's active call; other numbers are inactive results; i = inactive; u = inconclusive; x = not tested or not shown. Calls follow the shape of the dose curve; as a rule, active = well fitted curve in the direction sought with a large enough effect; inconclusive = small, poorly fitted or top-dose-only effect, or another doubt; inactive = no such curve, though single readings can be large; an effect the other way counts as inactive or inconclusive. Potency is read from the fitted curve at half-maximal effect.

SMILES | ATXN2 expr inh | ATXN viability | TGFb inhibitor | DT40 TDP1 no CPT | DT40 TDP1 CPT | HepG2 viability
COc1ccc2[nH]c(C(=O)NCc3ccc4c(c3)OCO4)cc2c1 | -15% | i | -20% | u | -7% | -1%
CCOC(=O)c1c(NC(=O)c2nn(CC)cc2Br)sc(C)c1C | -22% | u | -14% | u | 16µM* | -15%
O=P(c1ccccc1)(c1ccccc1)C(O)c1cccs1 (centres undefined) | x | i | -6% | u | -13% | -11%
COc1cccc(CNC(=O)c2ccc(-c3nc(CS(=O)(=O)c4ccccc4)c(C)o3)cc2)c1 | -16% | i | -29% | 23µM* | u | -40%
C#CC1CCCCC1NC(=O)Nc1cnccc1C(F)(F)F (centres undefined) | -1% | i | 22% | -8% | -1% | -1%
COC(=O)N1C(=O)[C@](Cc2ccccc2)(c2ccccc2)N1C(=O)OC | -26% | u | u | 12µM* | 13µM* | -89%
Cc1[nH]c2ccccc2c1SCC(=O)N1CCCCCC1 | 6% | i | -21% | -1% | -17% | -2%
Cc1ccccc1OCCC(=O)NNC(=O)COc1cccc(F)c1 | 8% | i | 4% | -15% | -8% | 4%
COc1cccc(CN(C)C(=O)C(CCSC)NS(=O)(=O)c2ccc3c(c2)OCCO3)c1OC (centres undefined) | -13% | i | 0% | 13µM* | 16µM* | -8%
Cc1ccc(CNC(=O)c2cc3c(s2)-c2c(C)cccc2OC3)cc1 | -9% | i | u | u | -27% | -31%
Cc1ccc(S(=O)(=O)N2CCC(C(=O)N3CCc4ccccc43)CC2)cc1C | -4% | i | -29% | 18µM* | u | -39%
C#CCNC(=O)C1=C[C@H](c2csc3ccccc23)C[C@H](OCc2ccc(CO)cc2)O1 | u | u | u | 16µM* | u | -27%
Cc1nnc2c(SC(C)C)nc3ccccc3n12 | x | i | u | u | u | -56%
O=C(Nc1ccc(Cl)cc1)N1N=CCC1c1ccccc1 (centres undefined) | -3% | i | 12% | -17% | 18% | 11%
Cc1cc(NC(=O)Nc2ccccc2[N+](=O)[O-])n(C)n1 | -13% | i | -1% | 16% | -2% | -18%
Oc1ccccc1N=Nc1nc(-c2ccccc2)c(-c2ccccc2)[nH]1 | u | x | u | 2.9µM* | 2.6µM* | -63%
CC1CCC/C=C/C(=O)c2c(O)cc(O)cc2CC(=O)O1 (centres undefined) | 10µM* | 11µM* | 7.1µM* | 4.1µM* | 4.6µM* | -68%
O=C(c1ccc2nc[nH]c2c1)N1CCN(S(=O)(=O)c2cccc(F)c2)CC1 | 2% | i | 0% | -14% | -3% | -16%
O=C(Nc1ncc(Cc2ccccc2Cl)s1)C1=NCCN1 | -19% | i | -8% | u | 21µM* | -5%
O=C(Nc1ccc(Cl)c(S(=O)(=O)N2CCOCC2)c1)c1ccncc1 | -3% | i | 5% | -31% | -28% | -10%
CCC(=O)c1ccc(N2CCN(C(=O)c3ccc(Br)cc3)CC2)c(F)c1 | -6% | i | -5% | 10µM* | 21µM* | -7%
O=C(COc1ccccc1Cl)Nc1cc(-c2ccccc2F)nn1-c1ccccc1 | 6% | i | -11% | 9.2µM* | u | -5%
COc1ccc(N=Nc2nc(-c3ccccc3)c(-c3ccccc3)[nH]2)cc1 | -5% | u | u | 16µM* | u | 5%
CC(C)C[C@H]1CN([C@@H](Cc2ccccc2)CN2CCC[C@H]2CN2C(=O)C(=O)NC[C@@H]2Cc2ccc(O)cc2)C(=O)C(=O)N1CC1CCCCC1 | -9% | u | x | u | u | x
CC(C)OCCCNC(=O)c1ccc2c(=O)n(CCc3ccccc3)c(=O)[nH]c2c1 | 5% | i | -3% | -18% | -2% | 7%
